From PubChem BioAssay AID1159580 (chemical genetic matrix, 2015)
Several values for one entry are separate records, joined by “and”; a condition that tells them apart may be missing. Identical values can stand only once. Hit rate of the full screen: of about 5,500 compounds, about 2,000 (36%) were called active. Not shown: some 18% with an inconclusive outcome. No stated cut-off is given here; in the data, active means normalized growth mostly below about 0.91 (no sharp cut-off); inconclusive means no clear call, values can overlap the other calls; inactive means mostly above about 0.92. The list shows a part of the results.

Experiment: chemical genetic growth profiling, strain panel (AID 1159580);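 further: tested at 20 µM; growth read once vehicle control cultures reached saturation at 30 °C; 1 = growth at the plate median or of vehicle wells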
Details: S. cerevisiae deletion strains, growth OD

Measured: normalized growth

CN(C)C(=O)Oc1ccc[n+](C)c1
inactive: locus YAL021C, strain ccr4, stronger effect = lower value 1 | locus YAL026C, strain drs2, stronger effect = lower value 1.01 | locus YAL030W, strain snc1, stronger effect = lower value 0.998 | locus YAL040C, strain CLN3, stronger effect = lower value 0.966 | locus YBL061C, strain skt5, stronger effect = lower value 0.999 | locus YBR009C, strain hhf1, stronger effect = lower value 0.996 | locus YBR021W, strain FUR4, stronger effect = lower value 1.02 | locus YBR023C, strain chs3, stronger effect = lower value 1 | locus YBR171W, strain sec66, stronger effect = lower value 1 | locus YBR229C, strain ROT2, stronger effect = lower value 1.02 | locus YBR231C, strain swc5, stronger effect = lower value 1.03 | locus YBR279W, strain paf1, stronger effect = lower value 1 | locus YCL011C, strain gbp2, stronger effect = lower value 0.998 | locus YCL016C, strain dcc1, stronger effect = lower value 1.01 | locus YCL029C, strain bik1, stronger effect = lower value 1.02 | locus YCL061C, strain MRC1 (second series), stronger effect = lower value 0.992 | locus YCL061C, strain MRC1, stronger effect = lower value 1.01 | locus YCL069W, strain vba3, stronger effect = lower value 1 | locus YCR088W, strain abp1, stronger effect = lower value 1 | locus YDL005C, strain med2, stronger effect = lower value 1 | locus YDL035C, strain GPR1, stronger effect = lower value 1.03 | locus YDL040C, strain nat1, stronger effect = lower value 1 | locus YDL074C, strain BRE1, stronger effect = lower value 1 | locus YDL101C, strain DUN1, stronger effect = lower value 1.01 | locus YDL134C, strain PPH21, stronger effect = lower value 1.03 | locus YDL185W, strain tfp1, stronger effect = lower value 1.01 | locus YDL192W, strain arf1, stronger effect = lower value 1.02 | locus YDR001C, strain nth1, stronger effect = lower value 1 | locus YDR069C, strain doa4, stronger effect = lower value 1 | locus YDR101C, strain arx1, stronger effect = lower value 1.02 | locus YDR137W, strain rgp1, stronger effect = lower value 1.03 | locus YDR159W, strain sac3, stronger effect = lower value 1 | locus YDR162C, strain NBP2, stronger effect = lower value 1.02 | locus YDR195W, strain ref2 0.99 | locus YDR297W, strain sur2, stronger effect = lower value 0.999 | locus YDR318W, strain mcm21, stronger effect = lower value 1.02 | locus YDR334W, strain swr1, stronger effect = lower value 1 | locus YDR335W, strain msn5, stronger effect = lower value 0.996 | locus YDR363W, strain ESC2, stronger effect = lower value 0.885 | locus YDR388W, stronger effect = lower value 1.02 | locus YDR392W, strain spt3, stronger effect = lower value 0.996 | locus YDR502C, strain sam2, stronger effect = lower value 1.02 | locus YEL003W, strain gim4, stronger effect = lower value 0.993 | locus YEL037C, strain rad23, stronger effect = lower value 0.991 | locus YEL061C, strain CIN8 (second series), stronger effect = lower value 0.993 | locus YEL061C, strain CIN8, stronger effect = lower value 1.01 | locus YER002W, strain NOP16, stronger effect = lower value 1.01 | locus YER015W, strain faa2, stronger effect = lower value 0.989 | locus YER016W, strain bim1, stronger effect = lower value 1 | locus YER110C, stronger effect = lower value 1.03 | locus YER111C, strain swi4, stronger effect = lower value 1.02 | locus YER155C, strain BEM2 (second series), stronger effect = lower value 0.994 | locus YER155C, strain BEM2, stronger effect = lower value 1.02 | locus YER167W, strain BCK2, stronger effect = lower value 1.02 | locus YFR010W, strain ubp6, stronger effect = lower value 1.01 | locus YGL078C, strain dbp3, stronger effect = lower value 1.01 | locus YGL086W, strain mad1, stronger effect = lower value 1 | locus YGL167C, strain pmr1, stronger effect = lower value 1.01 | locus YGL173C, strain kem1, stronger effect = lower value 1.01 | locus YGL227W, strain vid30, stronger effect = lower value 1.01 | locus YGL240W, strain doc1, stronger effect = lower value 1.01 | locus YGL248W, strain PDE1, stronger effect = lower value 1 | locus YGL253W, strain hxk2, stronger effect = lower value 1 | locus YGR135W, strain pre9, stronger effect = lower value 1.05 | locus YGR229C, strain SMI1, stronger effect = lower value 1.01 | locus YGR252W, strain gcn5, stronger effect = lower value 1.01 | locus YHR013C, strain ard1, stronger effect = lower value 1.01 | locus YHR027C, strain rpn1, stronger effect = lower value 1.01 | locus YHR030C, strain SLT2, stronger effect = lower value 1.02 and 1.01 | locus YHR079C, strain IRE1 (second series), stronger effect = lower value 1.01 | locus YHR079C, strain IRE1, stronger effect = lower value 1 | locus YHR094C, strain hxt1, stronger effect = lower value 1.02 | locus YHR129C, strain ARP1, stronger effect = lower value 1.01 | locus YHR142W, strain chs7, stronger effect = lower value 0.994 | locus YHR200W, strain rpn10, stronger effect = lower value 1.02 | locus YIL066C, strain RNR3, stronger effect = lower value 1.02 | locus YIL073C, strain SPO22, stronger effect = lower value 1.06 | locus YIL125W, strain kgd1, stronger effect = lower value 1.02 | locus YIR030C, strain dcg1, stronger effect = lower value 1.02 | locus YJL092W, strain hpr5, stronger effect = lower value 1.02 | locus YJL095W, strain BCK1 (second series), stronger effect = lower value 1.01 | locus YJL095W, strain BCK1, stronger effect = lower value 0.994 and 1.04 | locus YJL115W, strain asf1, stronger effect = lower value 0.993 | locus YJL129C, strain trk1, stronger effect = lower value 1.01 | locus YJL134W, strain LCB3, stronger effect = lower value 1.01 | locus YJL154C, strain vps35, stronger effect = lower value 0.995 | locus YJL164C, strain tpk1, stronger effect = lower value 1 | locus YJL166W, strain qcr8, stronger effect = lower value 0.996 | locus YJL168C, strain set2, stronger effect = lower value 1.01 | locus YJL187C, strain SWE1 (second series), stronger effect = lower value 1 | locus YJL187C, strain SWE1, stronger effect = lower value 1 | locus YJR043C, strain POL32, stronger effect = lower value 1 | locus YJR066W, strain TOR1, stronger effect = lower value 0.966
